HepG2 tox: qHTS for Inhibitors of TGF-b: Cytotox Counterscreen; HepG2 CAGA-GFP viability, ATP luminescence, 18 h; 410,000 tested, 0.76% active; AID 588856, 2011; Potency, µM (highest dose often 46.1 µM), usual class: cytotoxic
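CellTiter-Glo luminescence gave cytotoxicity after 18 hours at 37 degrees C. The cells were HepG2 CAGA-GFP in 1% FBS DMEM, stimulated with 500 pg/mL TGF-beta after compound addition. %Activity was normalised to no-cell wells (complete cell-killing) and DMSO (no toxicity), and curves were fitted and classified.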
HT1080 IDH1KD tx: qHTS for induction of synthetic lethality in tumor cells producing 2HG: qHTS for the HT-1080-IDH1KD cell line | 360,000 tested, 2% active | Potency, µM (doses to about 46.1 µM), actives largely listed as cytotoxic | HT-1080 IDH1 knockdown viability, ATP luminescence, 48 h | AID 686971, 2013
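Viability of IDH1-knockdown HT-1080 fibrosarcoma cells was assessed by CellTiter-Glo after 48 h at 37 °C with titrated compound; concentration-effect curves were classified by fit quality and response size.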
KB-V1 MDR tox: qHTS assay for MDR1-selective chemotherapeutics: Primary screen using the drug-selected MDR subline cells KB-V1; KB-V1 MDR cells viability, CellTiter-Glo, 72 h; Potency, µM (doses to about 46.1 µM), usual class: cytotoxic; 400,000 tested, 3.4% active; AID 1347076, 2019; further: nearly all actives have a fitted effect of over 60% in size
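Luminescent ATP read-out (CellTiter-Glo, 10 min) measures survival of drug-selected KB-V1 MDR cells after 72 h, 37 degrees C compound exposure. Medium: phenol-red-free DMEM, 10% FBS. Values from fitted concentration-response curves.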
KB-3-1 cytotox: qHTS assay for MDR1-selective chemotherapeutics: Primary screen using the parental adenocarcinoma cell KB-3-1 | AID 1347075, 2019 | 400,000 tested, 1.4% active | Potency, µM (titrated, usually from 46.1 µM), hits mostly cytotoxic | KB-3-1 viability, CellTiter-Glo ATP luminescence, 72 h; further: nearly all actives have a fitted effect of over 60% in size
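Viability of parental KB-3-1 cells, measured by CellTiter-Glo luminescence, followed a 72 h incubation at 37 °C with pinned compounds in phenol-red-free DMEM containing 10% FBS.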
TGFb SMAD3 inh: qHTS for Inhibitors of TGF-b. 410,000 tested, 1.2% active. HepG2 CAGA-GFP TGF-b/SMAD3 reporter, GFP fluorescence, 18 h; TGF-beta stimulated, 500 pg/mL final. Potency, µM (doses to about 46.1 µM), usual class: inhibitors; further: nearly all actives have a fitted effect of over 65% in size
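Inhibition was scored as loss of TGF-beta-induced (500 pg/mL final, 18 hours, 37 degrees C) GFP in HEPG2 cells carrying a CAGA-GFP reporter, in DMEM with 1% FBS. Well GFP was summed per cell; Activity was normalised to unstimulated and stimulated DMSO wells, then concentration-response fitting.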
HT1080-NT tox: qHTS for induction of synthetic lethality in tumor cells producing 2HG: qHTS for the HT-1080-NT fibrosarcoma cell line; HT-1080-NT fibrosarcoma viability, CellTiter-Glo ATP luminescence, 48 h; Potency, µM (series often up to 46.1 µM), hits mostly cytotoxic; 360,000 tested, 1.6% active; AID 686970, 2013;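 further: NT is the 2HG producing partner of a matched IDH1 knockdown line; nearly all actives have a fitted effect of over 55% in size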
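750 cells/well, RPMI + 5% FBS; 2 h settle, compound pin-transfer, 48 h at 37 degrees C. CellTiter-Glo 10 min RT, luminescence. Normalized to DMSO and media-only wells.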
A number is an active result; . = inactive; ? = inconclusive; / = no result shown; ! = not confirmed by another sample; [ ] = another dose, or the depositor's remark. Most compounds without a hit are left out; they make up all but 6.6% or so of the library. The call rests on the fitted dose curve; in most records, active means well fitted curve in the direction sought with a large enough effect; inconclusive means small, poorly fitted or top-dose-only effect, or another doubt; inactive means no such curve, though single readings can be large; an effect the other way counts as inactive or inconclusive.

SMILES	HepG2 tox	HT1080 IDH1KD tx	KB-V1 MDR tox	KB-3-1 cytotox	TGFb SMAD3 inh	HT1080-NT tox
O=c1c2ccccc2[nH]c(=S)n1CCCN1CCN(c2ccccc2F)CC1	.	.	.	.	.	.
CCOc1ccc(NC(=O)C2CCCN(c3nnc(-n4c(C)ccc4C)s3)C2)cc1 (stereo not given)	.	/	/	/	/	/
NC(Cc1ccccc1)c1csc(Nc2nccc(C(F)(F)F)n2)n1 (stereo not given)	15.8µM	?	?	?	15.8µM	?
Cc1ccc(S(=O)(=O)N(CC(=O)NCc2ccco2)Cc2ccccc2F)cc1	.	.	8.2µM	.	.	.
O=C(Nc1cc(SCCO)cc([N+](=O)[O-])c1)c1ccc(Br)o1	.	.	21µM	?	.	.
CCOc1ccccc1CNC(=O)c1cnc2sc(N(CC)CC)nn2c1=O	.	/	/	/	.	/
CCCN1CNc2c(c(=O)[nH]c(=S)n2CCc2ccccc2Cl)C1	/	.	/	/	/	.
COc1ccc(-c2cc(N)n(S(=O)(=O)c3ccc(C)cc3)n2)c(OC)c1	.	.	?	.	.	.
O=C(CCCC(=O)N/N=C\c1ccccn1)N/N=C\c1ccccn1	.	.	.	.	.	.
CC1CCN(S(=O)(=O)c2ccc3c(c2)c(=O)c(C(=O)NCc2ccco2)cn3C)CC1	.	.	9.2µM	?	.	.
O=S(=O)(Nc1cc(Br)cc2cccnc12)c1ccccc1	.	/	/	/	8.9µM	/
Cc1cccc(C2C=C(c3ccc(C)c(C)c3)Nc3nnnn32)c1 (stereo not given)	.	/	?	20.6µM	.	/
COc1ccc(C2=NOC(C(=O)Nc3cccnc3)C2)cc1 (stereo not given)	.	.	.	.	.	.
CCOC(=O)N1CCC(Nc2nc3ccccc3n3nnnc23)CC1	.	.	2.31µM	.	.	.
O=C(Nc1cc(F)ccc1F)C1CCN(C(=O)c2cnn(-c3ccccc3)c2-n2cccc2)CC1	.	/	?	.	?	/
COc1c(C)cc(C(O)c2ncc(-c3ccc(C(F)(F)F)cc3)[nH]2)cc1C (stereo not given)	.	16µM	.	.	?	?
O=C(CN1C(=O)C(c2ccc(F)cc2)=NC12CCCCCC2)Nc1ccccc1Cl	.	/	/	/	?	/
COc1cccc(-c2cc(C(=O)N3CCCc4ccccc43)no2)c1	.	.	.	.	.	?
O=C(Nc1cccc(F)c1)c1ccc(S(=O)(=O)NCC2CCCO2)cc1 (stereo not given)	.	.	16µM	.	.	.
COC(=O)C(C(=O)OC)c1cc2c(cc1CNS(=O)(=O)c1ccc(C)cc1)OCO2	/	.	?	.	/	.
O=C1c2c(O)ccc(O)c2C(=O)c2c(NCCNCCO)ccc(NCCNCCO)c21	.	23µM	21µM	0.65µM	1.6µM	1.5µM
Brc1ccc2oc3c(N4CCOCC4)ncnc3c2c1	.	.	16.4µM	.	.	.
Cc1cc(NC(=O)CN(C)S(=O)(=O)c2ccc3c(c2)CCCC(=O)N3)ccc1Br	.	/	16µM	?	.	/
COc1ccc(S(=O)(=O)NCC(c2ccco2)S(=O)(=O)c2cccs2)cc1OC (stereo not given)	.	/	/	/	.	/
NC(=S)N/N=C/c1c(O)ccc2ccccc12	.	.	?	1.64µM	?	.
SMILES	HepG2 tox	HT1080 IDH1KD tx	KB-V1 MDR tox	KB-3-1 cytotox	TGFb SMAD3 inh	HT1080-NT tox
CCc1ccc(-c2nc(CN3CCCC(C(=O)NCc4ccccc4Cl)C3)c(C)o2)cc1 (stereo not given)	.	/	.	?	?	/
COc1ccc(Cl)cc1NC(=O)CN1Cc2ccccc2C1=O	.	/	5.2µM	?	.	/
COc1ccc(N2C(=O)C(Cl)=C(Oc3cccc(OC)c3)C2=O)cc1	.	21µM	.	.	.	18µM
Cc1ccccc1C(=O)Nc1cc(S(=O)(=O)N2CCCCC2)ccc1N1CCN(C)CC1	.	.	?	?	.	?
Cc1ccc(-c2cnn(-c3cccc(C(F)(F)F)c3)c2N)cc1	.	.	16µM	.	.	.
COc1ccc(CNC(=O)Cc2c(C(=O)O)c(C)cn2C)cc1	.	/	?	.	.	/
Cc1ccc(NC2=C(N3CCCCC3)C(=O)c3ccccc3C2=O)cc1	.	?	.	?	?	?
CCc1ccc(CNC(=O)CCn2c(=O)c3cccn3c3ccc(F)cc32)cc1	.	/	/	/	.	/
Cc1cc(C(=O)COC(=O)c2ccc(O)cc2O)c(C)n1-c1ccccc1	.	.	16.4µM	?	?	.
CCOc1ccc(CCNC(=O)CCc2cn(Cc3ccc(C)cc3)c3ccccc23)cc1	.	/	/	/	?	/
CCOC(=O)c1c(Nc2ccc(O)cc2)nnc(-c2ccccc2)c1-c1ccccc1	.	/	.	.	.	/
O=C(Cc1ccccc1)NCC(=O)OCC(=O)c1ccc2ccccc2c1	.	/	.	.	.	/
COc1ccc(NS(=O)(=O)c2cc(NC(=O)/C=C/c3ccccc3OC)ccc2N2CCCCC2)cc1	.	.	5.2µM	.	.	.
O=S(=O)(Cc1ccccc1)NCc1cccnc1	.	.	.	.	?	.[9.24 µM]
COc1ccc(NC(=O)c2ccc(-c3ccc(-c4noc(C)n4)cc3C)cc2)cc1N1CCN(C)CC1	11.2µM!	23.1µM	?	?	17.8µM	8.2µM
O=[N+]([O-])c1cc(S(=O)(=O)C(F)(F)F)ccc1Sc1nc2ccccc2[nH]1	.	18.4µM	.	?	?	?
CC1CCN(S(=O)(=O)c2ccc3nc(NCc4ccc(N(C)C)cc4)ccc3c2)CC1	.	/	?	?	?	/
CCOC(=O)c1sc(NC(=O)c2cccnc2)c(C#N)c1C	.	.	.	.	.	.
CC(=O)/C=C1\OCc2ccccc21	/	.	.	.	/	.
Cc1ccc(C(=O)COC(=O)c2cccc(NC(=O)c3ccc([N+](=O)[O-])cc3[N+](=O)[O-])c2)cc1	.	?	18µM	?	?	?
COc1ccc(C(=O)Nc2ccc(N3CCOCC3)cc2)cc1OC	.	?	16µM	?	.	?
Cc1nc2c(C)cccc2c2c1CCN2c1ccccc1F	.	?	.	.	?	.
O=C(CCl)NC(Cc1ccccc1)c1ccccc1 (stereo not given)	.	16.4µM	?	?	.	?
CCCn1cc(S(=O)(=O)c2ccc(Cl)cc2)c(=O)c2cc(OC)ccc21	.	.	7.3µM	?	.	.
COc1ccccc1C(=O)Nc1nc2nc(C)c(Cc3ccccc3)c(=O)n2[nH]1	.	/	.	.	.	/
CCN(CCS(=O)(=O)c1ccc(Cl)cc1)Cc1nc2ccccc2c(=O)[nH]1	.	.	7.31µM	.	.	.
O=C(CCCn1c(=S)[nH]c2cc3c(cc2c1=O)OCO3)N1CCN(c2ccccc2F)CC1	.	.	16.4µM	.	.	.
